KCNH2 3.1 block – KCNH2 3.1 (human) potassium channel inhibition; U2OS KCNH2 3.1, thallium flux FluxOr; active compounds read low; activity change, % (tested at about 1.8 µM); 340,000 tested, 0.95% active;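 active = maximum activity change below -70%; inconclusive = maximum activity change from -70% to -50%; inactive = maximum activity change above -50%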;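 note: thallium influx rate constant from kinetic fluorescence after stimulation buffer; % is set by controls: 0 for no effect and ±100 for the full control effect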
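Steps: virus added to U2OS suspension (4 h, RT, dark); medium with 10% FBS added, cells plated, 37 C overnight; FluxOr/Red40 loading buffer 45 min RT; stimulation buffer, 2 min kinetic read; rate constant normalized.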
KB-3-1 tox – KB-3-1 parental cell cytotoxicity; KB-3-1 viability, CellTiter-Glo ATP luminescence, 72 h; Potency, µM (highest dose often 46.1 µM), hits mostly cytotoxic; 400,000 tested, 1.4% active; note: potency is the fitted concentration of half-maximal effect; % is set by controls: 0 for no effect and ±100 for the full control effect; nearly all actives have a fitted effect of over 60% in size
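Multi-concentration cytotoxicity screen in KB-3-1 cells grown in DMEM lacking phenol red with 10% FBS. After 72 h at 37 °C with compound, ATP-dependent luminescence was recorded.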
KCNH2 WT inh – KCNH2 (human, wildtype) channel inhibition; Q12809; U2OS, BacMam KCNH2, thallium flux FluxOr; active compounds read low; activity change, % at 1.84 µM; 340,000 tested, 0.37% active;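 active = maximum activity change below -70%; inconclusive = maximum activity change between -70% and -50%; inactive = maximum activity change above -50%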; note: % is set by controls: 0 for no effect and ±100 for the full control effect
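U2OS cells transduced with wild-type KCNH2 virus are loaded with FluxOr dye for 45 min, and thallium flux is measured in kinetic reads before and after stimulation buffer. Rate constants are normalized to DMSO controls.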
SW480 rerep – inducers of DNA re-replication in SW480 colon cancer cells | AID 624297 | Potency, µM (highest dose often 46.1 µM), for inactives: at the top dose re-replication activation, hits mostly activators | 340,000 tested, 1.8% active | SW480 DNA re-replication, Hoechst DNA content imaging, 48 h; note: potency is the fitted concentration of half-maximal effect; % of control where 0% means no effect; nearly all actives have a fitted effect of over 55% in size
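Hoechst fluorescence of nuclei (405 nm excitation, 500-530 nm emission) measured by plate-scanning imager after 48 hr compound exposure at 37 C; re-replication scored as increased number of nuclei with elevated intensity.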
MCF10A rerep – DNA re-replication induction in MCF 10a cells; MCF 10A DNA re-replication, Hoechst nuclear intensity, 48 h; Potency, µM (titrated, usually from 46.1 µM), inactives show top-dose activity, positive = re-replication, most hits filed as activators; 350,000 tested, 2.9% active; AID 624296; note: potency is the fitted concentration of half-maximal effect; % of control where 0% means no effect; nearly all actives have a fitted effect of over 50% in size
KB-V1 cytotox – kills drug-selected multidrug resistant KB-V1 cells. KB-V1 MDR cells viability, CellTiter-Glo, 72 h. Potency, µM (doses to about 46.1 µM), hits mostly cytotoxic. 400,000 tested, 3.4% active. AID 1347076; note: potency is the fitted concentration of half-maximal effect; % is set by controls: 0 for no effect and ±100 for the full control effect; nearly all actives have a fitted effect of over 60% in size
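Potencies derive from concentration-effect curves fitted to normalized luminescence (CellTiter-Glo) of KB-V1 cells treated for 72 h at 37 degrees C in phenol-red-free DMEM containing 10% FBS.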
An asterisk follows results filed as active. This is a sample that favours compounds with a hit; in the whole collection about 7.6% have one here. Unless noted, calls come from the whole dose curve; as a rule, active = well fitted curve in the direction sought with a large enough effect; inconclusive = small, poorly fitted or top-dose-only effect, or another doubt; inactive = no such curve, though single readings can be large; an effect the other way counts as inactive or inconclusive.

For COc1ccc(CN2[C@@H](CC(C)=O)c3ccc(/C=C/C(C)=O)cc3S2(=O)=O)cc1 the results were KCNH2 3.1 block 5, KB-3-1 tox inconclusive, KCNH2 WT inh 3, SW480 rerep inconclusive, MCF10A rerep inconclusive and KB-V1 cytotox inconclusive.
Cc1ccc(-n2c(-c3ccccc3)nsc2=NC#N)cc1 was read as KB-3-1 tox inactive and KB-V1 cytotox inactive.
For NS(=O)(=O)c1ccc(CCNC(=O)c2ccc3nc4ccc(Cl)cc4c(=O)n3c2)cc1 the results were KCNH2 3.1 block 8, KB-3-1 tox inactive, KCNH2 WT inh -1, SW480 rerep inconclusive, MCF10A rerep inconclusive and KB-V1 cytotox inactive.
Screening CCOC(=O)Cc1csc(/N=C/c2c(O)n(-c3ccc(C)c(C)c3)c(=O)c3ccccc23)n1 returned KCNH2 3.1 block -24, KB-3-1 tox inconclusive, KCNH2 WT inh 0, SW480 rerep 0%, MCF10A rerep inconclusive and KB-V1 cytotox 10µM*.
For O=c1c2ccccc2nc(N/N=C/c2ccc(O)cc2)n1O the results were KCNH2 3.1 block 5, KB-3-1 tox inactive, KCNH2 WT inh -9, SW480 rerep -2%, MCF10A rerep inconclusive and KB-V1 cytotox inactive.
Screening Cc1nc(Nc2nc3c(c(=O)[nH]2)CCC3)nc2ccccc12 returned KCNH2 3.1 block 2, KB-3-1 tox 5.8µM*, KCNH2 WT inh -1, SW480 rerep -85%, MCF10A rerep inconclusive and KB-V1 cytotox inconclusive.
Screening O=C(COC(=O)CC1CC2CCC1C2)Nc1ccc(F)cc1Cl (centres undefined) returned KCNH2 3.1 block -1, KB-3-1 tox inactive, KCNH2 WT inh -9, SW480 rerep -21%, MCF10A rerep 4% and KB-V1 cytotox inconclusive.
CCOC(=O)c1cnc2c(c(C)nn2C)c1Oc1ccc(Cl)cc1 was read as KCNH2 3.1 block -5, KB-3-1 tox inconclusive, KCNH2 WT inh 25, SW480 rerep 2%, MCF10A rerep 16% and KB-V1 cytotox 3.3µM*.
For COc1ccccc1CNC(=O)Cc1ccc(Br)cc1 the results were KCNH2 3.1 block -9, KB-3-1 tox inactive, KCNH2 WT inh 3, MCF10A rerep inconclusive and KB-V1 cytotox 23µM*.
`CCSc1ccccc1C(=O)N1CCN(Cc2ccc3c(c2)OCO3)CC1` gave KCNH2 3.1 block -7, KB-3-1 tox inactive, KCNH2 WT inh 3, SW480 rerep 1%, MCF10A rerep 2% and KB-V1 cytotox 18µM*.
For O=[N+]([O-])c1ccc(N/N=C/c2cn(-c3ccccc3)nc2-c2ccccc2)cc1 the results were KCNH2 3.1 block inconclusive, KB-3-1 tox inactive, KCNH2 WT inh -7, SW480 rerep 10µM*, MCF10A rerep 1.6µM* and KB-V1 cytotox inconclusive.
`O=C(NNC(=O)C(c1ccccc1)c1ccccc1)c1ccccn1` gave KCNH2 3.1 block 40, KB-3-1 tox inconclusive, KCNH2 WT inh 25, SW480 rerep 4.1µM*, MCF10A rerep inconclusive and KB-V1 cytotox inconclusive.
`COc1cc(C(=O)NNC(=S)NC(=O)c2ccc(F)cc2)cc(OC)c1OC` gave KCNH2 3.1 block 21, KB-3-1 tox inactive, KCNH2 WT inh -10, SW480 rerep inconclusive, MCF10A rerep 23µM* and KB-V1 cytotox inconclusive.
CC(C)(C)NC(=O)COC(=O)CNC(=O)C1CCCCC1 was read as KB-3-1 tox inconclusive and KB-V1 cytotox inactive.
Screening CC(=O)Nc1ccc(NC(=O)c2sc3nc4n(c(=O)c3c2C)CCCCC4)cc1 returned KCNH2 3.1 block 11, KB-3-1 tox inactive, SW480 rerep -76%, MCF10A rerep 5% and KB-V1 cytotox inactive.

Bioassay records: PubChem BioAssay, National Center for Advancing Translational Sciences (NCATS)
